Hits are enriched below; roughly 1.6% of the tested compounds scored in any of these assays.
cytoskel mod: cytoskeleton assembly modification; inhibition, % at 2 µM; AID 836; hit rate 0.18% among 91,000; HUVEC TNFa F-actin phalloidin imaging, high content;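 active = inhibition above the batch mean plus 3 SD and confirmed as a hit by visual image inspection, cut at about 30% in these data, passing the limit was not always enough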
VCAM1 TNFa inh: reduces TNF alpha induced VCAM1 expression in HUVEC; HUVEC TNFa-induced VCAM-1 immunofluorescence, high-content imaging; inhibition, % at 2 µM; hit rate 0.48% among 95,000;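 active = inhibition above the batch mean plus 3 SD, with images confirmed as a hit by eye, cut at about 37% in these data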;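 also: 0% = TNF-stimulated DMSO wells and 100% = unstimulated control wells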
IL1B NFkB pot: enhances IL-1B driven NFkB nuclear translocation; HUVEC IL-1B NFkB p65 nuclear translocation imaging; activation, % at 2 µM; hit rate 0.3% among 94,000;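 active = activation above 40%, about the mean plus 3 SD, also judged a hit on visual image review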;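 also: percent activation is computed from the nuclear over cytoplasmic p65 intensity ratio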
IL1B cytotox: HUVEC cytotoxicity counter-screen, IL-1B stimulated; HUVEC cell count loss, Hoechst imaging; cell count reduction, % at 2 µM; hit rate 0.41% among 94,000;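 active = cell count reduction more than 3 SD above the screen-wide mean, cut at about 70% in these data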;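 also: normalized per plate to untreated control cells as the no-loss baseline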
HUVEC tox TNFa: toxic to HUVEC cells under TNF alpha stimulation; HUVEC TNFalpha-stimulated, Hoechst cell count, imaging; cell count reduction, % at 2 µM; hit rate 0.17% among 93,000; AID 848;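 active = cell count reduction exceeding the screen mean by over 5 SD, scaled to untreated wells per plate, cut at about 78% in these data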;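 also: cells counted after 24 h of TNF alpha exposure following the 1 h pretreatment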
IL1B NFkB inh: blocks IL-1B driven NFkB nuclear translocation in HUVEC cells; hit rate 0.43% among 94,000; inhibition, % at 2 µM; AID 796; HUVEC IL-1B NFkB p65 nuclear translocation imaging;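 active = inhibition above about 30% together with a positive call from visual inspection of the well image, limit read from the data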;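 also: nuclear over cytoplasmic p65 intensity ratio measured by imaging; 0% = IL-1B stimulated DMSO wells and 100% = unstimulated DMSO wells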
Starred values were filed as active, the others as inactive; / = no result given.

SMILES	cytoskel mod	VCAM1 TNFa inh	IL1B NFkB pot	IL1B cytotox	HUVEC tox TNFa	IL1B NFkB inh
O=C(Nc1ccon1)c1cc(-c2ccccc2)nc2ccccc12	13	-1	-72	94*	-11	72*
COc1cc(C(=O)Nc2ccc(NC(=O)c3ccco3)nc2)cc(OC)c1OC	15	-2	4	0	-20	-4
CCC(COC(=O)Nc1cccc(C)c1C)NC(=O)OCC(C)C (stereo not drawn)	-3	0	-31	3	-1	31*
COc1cc(NC2c3ncccc3C(=O)N2Cc2ccco2)cc(OC)c1 (stereo not drawn)	20	-6	6	-1	-5	-6
Cc1ccccc1CSc1nccn1-c1ccccc1	-11	-10	9	3	-3	-9
CCn1c(SCC(=O)Nc2nc(C)c(C(=O)OC)s2)nnc1C(C)C	9	-13	-3	2	-1	3
COc1ccc(OC(=O)CCCN2C(=O)c3ccccc3C2=O)cc1	10	23	6	86*	-9	-6
C=CCCCCCCCCC(=O)NN	0	1	-9	-37	-10	10
CC(C)C1Cc2c(sc3[nH]c(=S)n(Cc4ccccc4)c(=O)c23)CO1 (stereo not drawn)	15	-4	-8	-203	-22	8
O=C(CSc1nc2ccccc2c(=O)n1-c1ccccc1)NCc1ccco1	-27	42	4	-10	88*	-4
CC1=NNC(=O)/C1=C\c1cn(-c2ccccc2)nc1-c1ccc(Cl)cc1	16	99*	-71	25	84*	71*
CC(C)Cn1cnc2c1c(=O)n(CC(=O)Nc1ccc3c(c1)OCO3)c(=O)n2Cc1ccccc1	-15	-1	-33	72*	13	33*
Cc1ccccc1NCCNc1ccccc1C	/	12	21	-22	-26	-21
Clc1ccc(-n2c(SCc3nc4ccccc4[nH]3)nnc2-c2ccncc2)cc1	37	7	3	-29	-11	-3
COC(=O)C(C)Sc1nc2c(c(-c3ccc(OC)cc3)c1C#N)-c1ccccc1C2=O (stereo not drawn)	-5	10	-18	-13	5	18
Nc1ccc2c(c1)C(=O)C(=O)c1ccccc1-2	-28	30	39	14	10	-39
COc1cc(C(=O)N(Cc2ccco2)Cc2cc3ccccc3[nH]c2=O)cc(OC)c1OC	35*	-8	-1	18	44	1
C=CCOc1ccc(CNc2nccs2)cc1OC	7	-5	8	32	-10	-8
COc1ccc(S(=O)(=O)Cc2ccc(C(=O)NC3CCCC3)o2)cc1	-1	4	15	-39	-12	-15
COc1ccc(CCNC(=O)C2CCN(S(C)(=O)=O)CC2)cc1	14	-4	4	-109	-14	-4
CCc1c(C)nc2ncnn2c1N1CCCC(C(=O)Nc2cc(F)ccc2C)C1 (stereo not drawn)	1	0	26	2	-3	-26
Fc1ccc2c(c1)C(c1ccncc1)=NNC(c1cccnc1)=N2	27	4	2	2	-3	-2
C=CCc1cccc2cc(C(=O)O)c(=O)oc12	-6	-11	/	/	1	/
N#C/C(=C(\O)Cc1ccccc1)c1nc2ccccc2[nH]1	13	27	25	10	12	-25
COc1ccc(NC(=O)C2CCCN2S(=O)(=O)c2cccc3cccnc23)c(OC)c1 (stereo not drawn)	3	2	75*	-11	20	-75
SMILES	cytoskel mod	VCAM1 TNFa inh	IL1B NFkB pot	IL1B cytotox	HUVEC tox TNFa	IL1B NFkB inh
COc1ccc(OC)c2sc(NC(=O)CCS(=O)(=O)c3ccccc3)nc12	7	50*	28	6	4	-28
COC(=O)CN1C(=S)N(Cc2ccccc2)C(=O)C1CC(=O)Nc1ccc(Br)cc1 (stereo not drawn)	4	-6	-3	2	-22	3
[O-]/[N+](=C\c1ccccc1)[C@@H]1CCCC[C@@H]1/[N+]([O-])=C/c1ccccc1	-15	18	-12	93*	-30	12
Cc1cc(Cl)c(S(=O)(=O)N2CCSCC2)cc1OCC(N)=O	-3	9	1	75*	2	-1
Brc1ccc(C2=Nn3c(nnc3-c3cccnc3)SC2)s1	0	2	13	-91	-30	-13
COc1ccc(CCNC(=O)C2CCN(C(=O)NC3CCCCC3)CC2)cc1	-10	-15	-39	-8	-15	39*
Cc1ccc(S(=O)(=O)c2c(C)cc(C)nc2Cl)c(C)c1	6	0	2	-6	-7	-2
Cc1ncc(CCl)c2c1OC(C)(C)OC2	12	-2	-18	39	-19	18
COc1ccc(C(=O)NC(=S)Nc2cccc(Cl)c2N2CCOCC2)cc1[N+](=O)[O-]	-5	-1	5	-30	7	-5
C#CCOC(=O)CCCNc1ccc([N+](=O)[O-])cc1[N+](=O)[O-]	22	0	7	-88	-10	-7
C=CCc1cccc2cc(C(=O)OCC(=O)c3ccccc3)c(=O)oc12	4	18	10	86*	6	-10
CN(c1ccccc1C(=O)Nc1cccc(Cl)c1Cl)S(C)(=O)=O	-6	-1	-18	-119	-5	18
CC(=Nc1cccc(O)c1)c1sc2ccccc2c1O	-2	17	-53	-41	-24	53*
O=c1c2ccccc2nc(/C=C/c2ccc([N+](=O)[O-])o2)n1CCCO	1	58*	-15	-9	10	15
COc1ccc(NC(=O)c2cc(OC)c(OC)c(OC)c2)cn1	-2	-24	-48	-36	-13	48*
C=CCn1c2ccccc2c2nnc(SCC(=O)Nc3c(C)n(C)n(-c4ccccc4)c3=O)nc21	37	9	9	-24	2	-9
Cc1noc(NS(=O)(=O)c2ccc(NC(=O)CSc3nc4ccccc4s3)cc2)c1C	8	21	32	74*	-18	-32
CCC(CC)NC(=O)COC(=O)c1ccc(NS(=O)(=O)c2ccc3c(c2)OCCO3)cc1	6	21	-4	-1	-11	4
Clc1ccc(C2=Nn3c(nnc3-c3cccnc3)SC2)s1	-9	78*	24	0	72	-24
Cc1ccc2[nH]c3c(c2c1)CCC3=O	15	50*	-7	-4	2	7
O=C(c1cc2ccccc2oc1=O)N(Cc1cccs1)Cc1ccccc1Cl	-1	10	3	94*	-4	-3
Cc1c(C(=O)N2CCN(c3ccccc3F)CC2)sc2ncn(CC(=O)N3CCOCC3)c(=O)c12	88*	8	-12	-3	-10	12
Cc1cc(NS(=O)(=O)c2ccc(NC(=O)CCCOc3ccc(Cl)cc3)cc2)no1	/	4	-9	-30	-28	9
CCOc1ccc(C2C(C#N)=C(C)NC3=C2C(=O)c2ccccc23)cc1 (stereo not drawn)	2	4	-6	4	1	6
COc1ccc2cc3cc(C(=O)Nc4ccccc4N4CCN(C)CC4)oc3nc2c1	-13	25	0	-5	-13	0
O=S1(=O)C=C(Sc2nc3cc(Cl)ccc3o2)c2ccccc21	27	24	-56	24	15	56*
COc1ccc(Nc2nc(N)nc(COc3ccc(OC)cc3)n2)cc1	-3	3	-33	-7	9	33*
Cc1ccc2c(CC(=O)N3CCN(S(=O)(=O)c4ccc5c(c4)OCCO5)CC3)coc2c1	3	5	10	-5	-18	-10
